The values below come from PubChem BioAssay (NCI).

A short description of experiment [1]: NCI Yeast Anticancer Drug Screen. Data for the rad50 strain (AID 155).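 Further: 0% = growth of vehicle-only cultures of the same strain.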 Conditions: S. cerevisiae rad50 strain growth inhibition, stronger effect = higher value; at 50.0 µM unless noted. Summed up: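 Readout: growth inhibition relative to vehicle-treated cultures. Compound exposure was carried out in a genetically defined yeast strain deficient in DNA damage repair.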

Experiment [2] in a line: NCI Yeast Anticancer Drug Screen. Data for the mec2-1 strain (AID 157). Conditions: S. cerevisiae mec2-1 strain, stronger effect = higher value; at 50.0 µM unless noted. The essentials:
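Growth inhibition is read against vehicle-treated controls after compound exposure of the mec2-1 yeast strain, which is defective in DNA damage repair or cell cycle control.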

Experiment [3] in a line: NCI Yeast Anticancer Drug Screen. Data for the sgs1 mgt1 strain (AID 161).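 Further: 0% = growth of cultures given vehicle only.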 Conditions: S. cerevisiae sgs1 mgt1 strain, stronger effect = higher value; at 50.0 µM unless noted. The essentials: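 Compounds are added to genetically altered yeast, and growth is compared with cultures given vehicle alone to give percent inhibition.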
The nature of experiment [4]: NCI Yeast Anticancer Drug Screen. Data for the cln2 rad14 strain (AID 165).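 Further: 0% = growth equal to vehicle treated cultures.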 Conditions: S. cerevisiae cln2 rad14 strain, stronger effect = higher value; at 50.0 µM unless noted. Summed up:
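Growth inhibition, relative to vehicle-treated controls, is the read-out. The test organism is a yeast strain with defined genetic alterations, cln2 rad14.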

A short description of experiment [5]: NCI Yeast Anticancer Drug Screen. Data for the bub3 strain (AID 167). Conditions: S. cerevisiae bub3 mutant strain, stronger effect = higher value; at 50.0 µM unless noted. The essentials:
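Readout: yeast growth inhibition, expressed relative to vehicle-only wells. The test organism is a mutant strain from a panel with lesions in DNA repair or checkpoint genes.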

Experiment [6] is described as follows: NCI Yeast Anticancer Drug Screen. Data for the mlh1 rad18 strain (AID 175). The note with it: S. cerevisiae mlh1 rad18 strain growth inhibition, stronger effect = higher value; at 50.0 µM unless noted. Summed up: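 Cells of a genetically altered yeast strain, deficient in DNA damage repair, were treated with compound. Their growth was then compared with that of vehicle-treated cultures to give inhibition.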

About 79,000 compounds went through this panel and 15% of them were active in at least one assay; those are over-represented in the sample as a whole. Values without a mark were called inactive. Activity calls are given as the source filed them. No stated cut-off is given here; in the data, active means growth inhibition above about 70%; inactive means the rest.

Regarding `Cc1cc([N+](=O)[O-])ccc1NC(=O)n1nnc2cc(Cl)ccc21`, the growth inhibition in experiment [1] is -5.55%; in experiment [2], 0.35%; in experiment [3] it was -5.85%; in experiment [4], 1.1%; in experiment [5] it was 21%; in experiment [6], 6.9%.
In the case of `COc1ccc(C(C)(OC)c2cc(C(C)(C)C)c(O)c(C(C)(C)C)c2)cc1` (stereo not given), the growth inhibition is -19.2% in experiment [1]; -12.6% in experiment [2]; -20.2% in experiment [3]; -0.55% in experiment [4]; -2.05% in experiment [5]; -21.6% in experiment [6].
In the case of `COC(=O)c1cc(-c2ccc(N)cc2)n2c(N)nnc2n1`, the growth inhibition in experiment [1] was 15%; in experiment [2] it was 23.4%; in experiment [3] it was 25.8%; in experiment [4], -1.55%; in experiment [5], 2.45%; in experiment [6], 18.6%.
For the molecule `Cn1cc(C(=O)c2ccccc2)cc(C(=O)c2ccccc2)c1=O`, the growth inhibition is -3.05% in experiment [1]; -12.1% in experiment [2]; -6.05% in experiment [3]; 1.5% in experiment [4]; -15.2% in experiment [5]; -36.5% in experiment [6].
With `Cc1nc2[nH]ncc2c(=O)n1-c1ccccc1Cl`, the growth inhibition in experiment [1] is 6%; in experiment [2] it was -4.1%; in experiment [3] it was 5.95%; in experiment [4] it was 5.35%; in experiment [5], 3.75%; in experiment [6], 9%.
Consider `Cc1cc(Cl)ccc1NC(=O)CC/C(CC(=O)C(C)C)=N\NC(=O)C[n+]1ccccc1`, for which the growth inhibition in experiment [1] was -43.9%; in experiment [2] it was 3.45%; in experiment [3], -20.4%; in experiment [4], -15.2%; in experiment [5], -30.6%; in experiment [6] it was -32.8%.
On to `O=c1oc2c3ccc4ccccc4c3n(CCN3CCOCC3)c2c2ccccc12`, for which the growth inhibition in experiment [1] was 19.1%; in experiment [2] it was -3.6%; in experiment [3], -29.6%; in experiment [4], 2.35%; in experiment [5], -19.9%; in experiment [6], -3.9%.
Take `O=C(O)c1cccc(S(=O)(=O)c2ccc([N+](=O)[O-])cc2)c1`: the growth inhibition was -0.25% in experiment [1]; 0.55% in experiment [2]; 4.9% in experiment [3]; -6.15% in experiment [4]; -5.7% in experiment [5]; 14.2% in experiment [6].
Turning to `ON=C1CCC(c2ccccc2)CC1` (stereo not given), the growth inhibition in experiment [1] was -21.3%; in experiment [2], -24%; in experiment [3] it was 13.8%; in experiment [4], -24.2%; in experiment [5] it was 2.85%; in experiment [6], -9.6%.
As for `C[C@H]1/C(=C/C(=O)OCCN(C)C)CC[C@H]2[C@H]1C(=O)C[C@H]1C(C)(C)[C@@H](O)CC[C@]21C`, the growth inhibition in experiment [1] was 1.2%; in experiment [2], -1.75%; in experiment [3] it was -0.55%; in experiment [4] it was 13.8%; in experiment [5] it was 15.9%; in experiment [6], -34.1%.
`CC(=O)Oc1cc(S(=O)(=O)Nc2n[nH]c(N)n2)c(S)cc1Cl`: the growth inhibition in experiment [1] is -22.8%; in experiment [2], -18.3%; in experiment [3], -1.2%; in experiment [4], 11.7%; in experiment [5], -9.55%; in experiment [6] it was 8.45%.
For `CS(C)=NC(=Nc1ccccc1)c1ccccc1`, the growth inhibition was 6.9% in experiment [1]; 9.6% in experiment [2]; -12% in experiment [3]; -26.4% in experiment [4]; 9.7% in experiment [5]; 2.05% in experiment [6].
As to `CC(=O)OC1=C2OC(=O)C3(C2C=CC=C1)C1C=CC=CC13` (stereo not given), the growth inhibition in experiment [1] was -17.9%; in experiment [2], 1.3%; in experiment [3] it was 2.8%; in experiment [4] it was -2.45%; in experiment [5], -13.8%; in experiment [6], -1.95%.
Take `c1ccc(Cc2cncc(Cc3ccccc3)c2)cc1`: the growth inhibition is -22.5% in experiment [1]; 1.95% in experiment [2]; 6.85% in experiment [3]; -58.6% in experiment [4]; 55.5% in experiment [5]; 9.1% in experiment [6].
For the molecule `CCn1c(=O)n(Cc2ccccc2)c(=O)c2ccccc21`, the growth inhibition in experiment [1] was 19.6%; in experiment [2] it was 8.95%; in experiment [3] it was 24.8%; in experiment [4], 10.8%; in experiment [5], -4.7%; in experiment [6] it was 30.3%.
Turning to `Nc1ccccc1S(=O)(=O)Nc1ccccc1`, the growth inhibition was 30.9% in experiment [1]; 18.9% in experiment [2]; 12.5% in experiment [3]; -10.3% in experiment [4]; -28.4% in experiment [5]; 21.4% in experiment [6].
Consider `COc1ccc(NC(=O)c2ccc(OC)cc2)cc1`, for which the growth inhibition in experiment [1] was 0.7%; in experiment [2] it was -8.9%; in experiment [3] it was 5.2%; in experiment [4] it was 1.95%; in experiment [5] it was 7.85%; in experiment [6] it was -3.7%.
For the molecule `CC(=O)Nc1cccc(OC(=O)Nc2ccc(F)c(Cl)c2)c1`, the growth inhibition in experiment [1] was 57.6%; in experiment [2], 60.7%; in experiment [3] it was 71.7% (active); in experiment [4], 70.7% (active); in experiment [5] it was 56.8%; in experiment [6] it was 82% (active).
With `CCN(CCN1CCCCC1)c1ccccn1`, the growth inhibition in experiment [1] is 11%; in experiment [2] it was 1.3%; in experiment [3], 11.4%; in experiment [4] it was -35.7%; in experiment [5], 7.45%; in experiment [6], -10.9%.
In the case of `O=C1OC2C(O)C(CO)OC2n2c1cc(=O)[nH]c2=O` (stereo not given), the growth inhibition in experiment [1] was 2.55%; in experiment [2], 13.9%; in experiment [3], 9.4%; in experiment [4], -4.15%; in experiment [5] it was 3.5%; in experiment [6] it was -5.35%.
